Laboratory results from PubChem BioAssay (Tox21).
Results filed as inconclusive are left out. Activity calls are given as the source filed them. Calls follow the shape of the full dose curve. Where a SMILES comes first, the peptide text is derived from it. [ ]: non-standard residue; d: D form. pGlu = O=C1CC[C@@H](C(=O)O)N1

Target: Thyrotropin receptor (Homo sapiens) (UniProt P16473)
Experiment: qHTS assay to identify small molecule antagonists of the thyroid stimulating hormone receptor (TSHR) signaling pathway (AID 1259385); also: nearly all actives have a fitted effect of over 20% in size
Details: TSHR-HEK293 cAMP HTRF, TSH-stimulated antagonist mode; series mostly up to 92.4 µM
How it was run: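 TSHR-HEK293 cells (800/well) plated 18 h, then compounds with Ro20-1724 and TSH at 1.5 ng/mL final, 30 min at room temperature. cAMP quantified by HTRF (cAMP-d2/anti-cAMP-cryptate, 1 h); 15 concentrations in triplicate.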

Thyrotropin receptor (Homo sapiens), sequence (P16473 whole entry, looked up): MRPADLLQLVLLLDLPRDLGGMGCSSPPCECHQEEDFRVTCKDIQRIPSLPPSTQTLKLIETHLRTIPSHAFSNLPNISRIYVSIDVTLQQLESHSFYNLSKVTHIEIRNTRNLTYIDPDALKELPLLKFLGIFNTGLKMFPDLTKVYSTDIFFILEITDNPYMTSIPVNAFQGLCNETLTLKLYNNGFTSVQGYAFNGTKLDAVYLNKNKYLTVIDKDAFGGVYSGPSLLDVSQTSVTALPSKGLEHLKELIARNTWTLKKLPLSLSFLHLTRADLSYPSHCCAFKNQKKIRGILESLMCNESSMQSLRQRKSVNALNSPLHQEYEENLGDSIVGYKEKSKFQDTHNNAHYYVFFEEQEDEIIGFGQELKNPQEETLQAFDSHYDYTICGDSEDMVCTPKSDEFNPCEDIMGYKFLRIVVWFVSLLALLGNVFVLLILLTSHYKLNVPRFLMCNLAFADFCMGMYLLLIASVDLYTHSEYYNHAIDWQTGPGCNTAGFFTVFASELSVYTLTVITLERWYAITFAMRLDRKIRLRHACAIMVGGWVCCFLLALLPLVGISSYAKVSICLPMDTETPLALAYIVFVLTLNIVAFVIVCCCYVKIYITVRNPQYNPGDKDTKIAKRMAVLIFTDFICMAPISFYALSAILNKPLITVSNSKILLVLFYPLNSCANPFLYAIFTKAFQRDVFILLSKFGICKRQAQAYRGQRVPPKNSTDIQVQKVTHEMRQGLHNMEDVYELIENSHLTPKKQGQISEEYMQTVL

Structure (SMILES)	outcome
CC1(C)OC[C@@H](COC(=O)CCc2ccc(OC[C@@H](O)CNCCNC(=O)N3CCOCC3)cc2)O1	inactive
CCC(C(=O)NC(=O)NC(C)=O)c1ccccc1 (configuration not stated)	inactive
CC(C)(N)C#N	inactive
CN1C(C)(C)CC(O)CC1(C)C	inactive
O=C(c1ccccc1)C1(O)CCCCC1	inactive
[O-][n+]1cccc(CO)c1	inactive
CCNC(=O)[C@@H]1CCCN1C(=O)[C@H](CCCN=C(N)N)NC(=O)[C@H](CC(C)C)NC(=O)CNC(=O)[C@H](Cc1ccc(O)cc1)NC(=O)[C@H](CO)NC(=O)[C@H](Cc1c[nH]c2ccccc12)NC(=O)[C@H](Cc1cnc[nH]1)NC(=O)[C@@H]1CCC(=O)N1 ([pGlu]HWSYGLRP-NHEt)	inactive
CC(C)CC(C)(N)C#N (configuration not stated)	inactive
O=C(O)CCSCCC(=O)O	inactive
CC(COc1ccccc1)NN (configuration not stated)	inactive
C=CC(=O)OCCCl	inactive
NS(=O)(=O)Cc1noc2ccccc12	inactive
CC(=O)NC(=O)c1ccccc1O	inactive
OCCCCCO	inactive
O=C(CO)[C@@H](O)[C@H](O)[C@H](O)CO	inactive
C=CC(C)(CCC=C(C)C)OC(=O)CC (configuration not stated)	inactive

Structure (SMILES)	outcome
CN(C)[C@@H]1C(=O)C(C(=O)NCN2CCCC2)=C(O)[C@@]2(O)C(=O)C3=C(O)c4c(O)cccc4[C@@](C)(O)C3C[C@@H]12 (some centres not stated)	inactive
Clc1cc(Cl)cc(Cl)c1	inactive
CCCO[Si](OCCC)(OCCC)OCCC	inactive
C=COCC1CCC(COC=C)CC1 (configuration not stated)	inactive
O=Cc1cccc(Br)c1	inactive
C[N+](C)(CCOc1ccccc1)Cc1cccs1	inactive
CN1CCC(=C2c3ccccc3CCc3cccnc32)CC1	inactive
CCCCc1ccc2c(n1)[C@@H](c1ccc(OC)cc1C[C@H](C)C(=O)O)[C@H](C(=O)O)[C@H]2c1ccc2c(c1)OCO2	inactive
CC(=O)c1ccc2ccccc2c1	inactive
CN(C)CCCN(C)CCCN(C)C	inactive
O=[N+]([O-])c1cncn1CCN1CCOCC1	inactive
CCOC(=O)OC(C)OC1=C(C(=O)Nc2ccccn2)N(C)S(=O)(=O)c2ccccc21 (configuration not stated)	inactive
CCC(C)(CCCC(C)C)OC(C)=O (configuration not stated)	inactive
CC1(C)[C@@H]2CC[C@@]1(C)[C@H](O)C2	inactive
CCN[C@H]1C[C@H](C)S(=O)(=O)c2sc(S(N)(=O)=O)cc21	inactive
O=CN(CCO)CCO	inactive
